This is an account of results in PubChem BioAssay AID504444 (National Center for Advancing Translational Sciences (NCATS), 2011).

In all, about 360,000 compounds went through this assay and about 7,500 (2.1%) were called active. Not shown: some 20% with an inconclusive outcome. Shown is part of a subset that was picked to be rich in actives. Values without a mark were called inactive. Calls come from the whole dose curve; as a rule, active = well fitted inhibition curve with a large enough effect; inconclusive = small, poorly fitted or top-dose-only effect, or effect the other way; inactive = flat fitted curve, though single readings scatter.
% is set by controls: 0 for no effect and ±100 for the full control effect; potency is the fitted concentration of half-maximal effect.

A short description of this experiment: Nrf2 qHTS screen for inhibitors. Note: nearly all actives have a fitted effect of over 60% in size. To be noted: A549 ARE-Fluc reporter, luciferase luminescence, 18-24 h; series mostly up to 46 µM; activity change, negative = inhibition: at the top concentration. In outline: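 Two sequential reads on A549 ARE_Fluc cells exposed to compound for 18-24 h: a CellTiter-Fluor fluorescence read for viability, then a luciferase luminescence read for Nrf2/ARE activity.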
On the technique in general: In qHTS, concentration-response curves come from the screen itself.
As to `O=C(/C=C/c1ccc(F)cc1)Nc1cccc(S(=O)(=O)Nc2cccc(C(F)(F)F)c2)c1`, the “activity change, negative = inhibition” value is -7.06%. As for `Cc1cc(Br)ccc1NC(=O)c1cnc(N2CCN(c3ccccn3)CC2)c2ccccc12`, the Potency was 11.6 µM (active). On to `COc1ccc(CNCCCn2cnc3c(OCc4ccccc4)ncnc32)cc1`, for which the “activity change, negative = inhibition” value was 19.7%. Regarding `COc1ccc(-n2nnnc2SCC(=O)c2ccc(OC)c(OC)c2)cc1`, the Potency was 16.4 µM (active).

As to `O=C(CCCn1c(SCC(=O)c2ccc(F)cc2)nc2ccccc2c1=O)NCc1ccco1`, the Potency was 25.9 µM (active). In the case of `CC(C)(C)Nc1nc(-c2ccccn2)nc2ccccc12`, the Potency is 20.6 µM (active). In the case of `COCCN(Cc1ccco1)C(=O)Cn1ncc2c([nH]c3ccccc32)c1=O`, the “activity change, negative = inhibition” value was -8.84%. Still for that read-out and setting: next, `Cc1sc2ncn(CC(=O)NCCCC(=O)N3CCN(c4ccccc4F)CC3)c(=O)c2c1C`: 3.37%. As to `Cc1ccc(N2CC(c3nnc(Cc4ccccc4Cl)o3)CC2=O)cc1` (stereo not given), the “activity change, negative = inhibition” value is 18.7%. `C=CCNC(=O)c1ccc2nc(-c3ccco3)c(-c3ccco3)nc2c1`: the “activity change, negative = inhibition” value is -0.251%.

In the case of `O=C(CSc1ncnc2scc(-c3ccccc3)c12)NCc1ccc2c(c1)OCO2`, the “activity change, negative = inhibition” value was -28.7%. The same measure, in the same setting: next, `Cc1ccccc1C(=O)Nc1sc2c(c1C(=O)N1CCC(C)CC1)CCCC2`: 3.62%. Turning to `O=C(c1cncc(Br)c1)N1CCN(c2ccc([N+](=O)[O-])cc2)CC1`, the “activity change, negative = inhibition” value is -24.1%. Still for that read-out and setting: next, `O=C(c1cc2cc(F)ccc2[nH]1)N1CCN(c2ccc(F)cc2)CC1`: 2.46%; `Cc1ccc(-n2c(=O)c3cccnc3n2CC(=O)Nc2ccccc2C(F)(F)F)cc1C`: 31.5%; `CC(C)(C)OC(=O)C[C@@H]1C/C=C\C[C@@H](CC(=O)N(CCO)Cc2ccccc2)C(=O)N[C@H](Cc2ccccc2)COC1=O`: 5.23%. For the compound `CCc1cc2c(N3CCN(c4nnc(CC)s4)CC3)ncnc2s1`, the Potency is 23.1 µM (active). Consider `COc1ccc(NC(=O)c2cnc(NS(=O)(=O)c3ccccc3)nc2)cc1`, for which the “activity change, negative = inhibition” value is -2.33%.

In the case of `Cc1ccccc1OCc1ccc(-c2nc(C#N)c(N3CCCCC3)o2)o1`, the “activity change, negative = inhibition” value was 9.3%. The same measure, in the same setting: next, `Cc1ccc(NC(=O)CN(C)C(=O)c2cccc(S(=O)(=O)N3CCCC3)c2)cc1`: 0.0961%. `COc1ccc(NS(=O)(=O)c2ccc(C(=O)Nc3c(C)n(C)n(-c4ccccc4)c3=O)cc2)cc1`: the “activity change, negative = inhibition” value is -24.2%.

`Cc1cccc(NC(=O)c2cccc(S(=O)(=O)N3CCCC3)c2)n1`: the “activity change, negative = inhibition” value is 2.33%. Same read-out and setting: next, `Cc1ccc(S(=O)(=O)N2CCN(C(=O)COC(=O)/C=C/c3cccc(Cl)c3)CC2)c(C)c1`: 4.76%. In the case of `COc1cccc(/C=N/Nc2cc(C)nc(-c3ccccc3O)n2)c1O`, the Potency was 14.6 µM (active). Take `O=[N+]([O-])c1ccc(COc2ccccc2CN2CCOCC2)cc1`: the “activity change, negative = inhibition” value is -26.8%.

Regarding `CC1CCN(C(=O)c2cccc(S(=O)(=O)N3CCCc4ccccc43)c2)CC1`, the “activity change, negative = inhibition” value was -20.5%.

For `Cc1ccccc1Cn1nc(C)c(NC(=O)c2cc(-c3ccc(F)cc3)on2)c1C`, the “activity change, negative = inhibition” value was 5.95%. Regarding `O=C(OCC#CCSc1nnc(-c2ccco2)o1)c1ccc(F)cc1`, the “activity change, negative = inhibition” value was 9.77%. The same measure, in the same setting: next, `CC(C)n1cnc2c(NCc3ccccc3)cc(OCC3CCN(C)CC3)cc21`: -1.88%; `Cc1ccc(NC(=O)c2ccc(Cl)nc2)cc1S(=O)(=O)N1CCOCC1`: -8.85%. The same measure, in the same setting: next, `CCc1ccc(NC(=O)CCCc2nnc3n(CCCOC)c(=O)c4sccc4n23)cc1`: -5.62%. Regarding `CCCn1c(=N)n(CC(O)COc2ccccc2OC)c2ccccc21` (stereo not given), the “activity change, negative = inhibition” value was 4.39%. As to `COC(=O)COc1ccc(S(=O)(=O)Nc2ccc(NC(C)=O)cc2)cc1`, the “activity change, negative = inhibition” value was 10.2%. `Cc1nn(Cc2ccc(F)cc2)c(C)c1NC(=O)c1cccnc1Cl`: the “activity change, negative = inhibition” value was -22.9%. Still for that read-out and setting: next, `Cc1nc(N2CCC(C)CC2)c2c(C)c(C(=O)Nc3cc(F)ccc3C)sc2n1`: -18.6%; `CN(C)c1ccc(NC(=O)CSc2nc(-c3ccco3)cc(C(F)(F)F)n2)cc1`: 4.36%. For the compound `CCCOc1ccc(C(=O)Nc2ccc3oc(-c4cccc(Cl)c4Cl)nc3c2)cc1`, the Potency is 5.8 µM (active). In the case of `CCn1cc(C(=O)N2CCN(c3cc(C)ccc3C)CC2)c(=O)c2cc(S(=O)(=O)N(C)C3CCCCC3)ccc21`, the Potency is 23.1 µM (active). As for `Cc1oc2c(F)c(F)c(F)c(F)c2c1S(=O)(=O)Nc1cccc(C(F)(F)F)c1`, the Potency was 8.2 µM (active). Consider `Cc1ccc(Cn2c(C)c3cnn(CC(=O)NCCN4CCOCC4)c(=O)c3c2C)cc1`, for which the “activity change, negative = inhibition” value is -21.8%.

Regarding `COc1cccc(CNS(=O)(=O)c2ccc3c(c2)CC(C)N3C(C)=O)c1` (stereo not given), the “activity change, negative = inhibition” value was -2.36%. As for `O=C(CC(=O)c1cccnc1)c1ccccc1`, the “activity change, negative = inhibition” value was 3.55%.

For `COC(=O)c1ccccc1NC(=O)c1cc(-c2ccccc2O)no1`, the “activity change, negative = inhibition” value is -4.54%. Still for that read-out and setting: next, `Cc1ccc(C)c(S(=O)(=O)N(C)c2ccc(OC(=O)C3CCN(C(=O)c4ccc(F)cc4)CC3)cc2)c1`: 14.6%. Turning to `CC(C)Cc1cc(C(=O)Nc2cc(Br)ccc2O)no1`, the “activity change, negative = inhibition” value was 18.3%. With `COc1cc(OC)cc(C(=O)Nc2ccc(S(=O)(=O)Nc3cc(C)on3)cc2)c1`, the “activity change, negative = inhibition” value was -16.9%.

With `Cc1cc(C(=O)Nc2c(C)nn(Cc3ccccc3)c2C)on1`, the “activity change, negative = inhibition” value is -3.05%. For `COc1cccc2c1cc1c(=O)n(CC(=O)N3CCN(c4ccccc4)CC3)nc(C)n12`, the “activity change, negative = inhibition” value is 10.4%.

As to `CC1CCCCN1S(=O)(=O)CCNC(=O)c1ccccc1` (stereo not given), the “activity change, negative = inhibition” value was 0.728%. Take `COc1ccc(CN2C(=O)C(NC(=O)c3cccc(C)c3)(C(F)(F)F)N=C2c2ccccc2)cc1` (stereo not given): the “activity change, negative = inhibition” value is -6.01%.
